# High-throughput results deposited in PubChem BioAssay by National Center for Advancing Translational Sciences (NCATS).
# Shown is part of a subset that was picked to be rich in hits.
# Methyltransferases: Primary Screen for Target Class Profiling of Small Molecule Inhibitors of Methyltransferases. purified enzyme, MTase-Glo SAH luminescence; stronger effect = lower value. calls only at 40 µM. hit rate 3.9% among 25,000; call rule not given here
#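 Each enzyme was assayed with SAM and its substrate. SAH formation detected by MTase-Glo luminescence; single-point 40 uM screen[…].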
# Calls only; i = inactive; + = active, no number; ! = not active in a repeat.
SMILES,Methyltransferases
O=C1COCCN1C1CCN(Cc2ccc(F)cc2)CC1,i
CC(C)(O)C1CC=C(C(=O)OC[C@H]2O[C@@H](Oc3cc(C(=O)O)cc(O)c3O)[C@H](O)[C@@H](O)[C@@H]2O)CC1 (stereo partly drawn),+
COC(=O)CC1CC(c2ccc(O)cc2)=NO1 (stereo not drawn),i
Fc1ccc2[nH]ccc2c1-c1nc(N2CCOCC2)c2sc(CN3CCN(CC4CC4)CC3)cc2n1,+
CN1CCN(C(=O)c2ccc(Nc3nccc(-c4cccs4)n3)cc2Cl)CC1,+
CN1c2cc(C(=O)NC3CCCCCC3)ccc2C(=O)N2CCCC21 (stereo not drawn),i
OC[C@H]1O[C@@H](n2cnc3c2NC=NC[C@H]3O)C[C@@H]1O,i
NC(N)=NC(=O)c1cnn(-c2cccc3ncccc23)c1C1CC1,+
O=C1N[C@@H]2CCN(C(=O)c3ccc(-c4ccccc4)cc3)[C@@H]2C(=O)N1Cc1ccccc1,i
O=C1CN(Cc2ccccc2)S(=O)(=O)c2ccccc2N1Cc1ccc(F)cc1,i
COCCc1noc(CC2CCOC3(CCN(C(=O)C4CCOCC4)CC3)C2)n1 (stereo not drawn),i
CCCOc1nccnc1NC1CCN(C(=O)c2cccnc2)CC1,i
Cc1cccc(-c2nc3ccc(C(=O)NC4CCCCCC4)cc3o2)n1,i
COc1ccc(-c2nc(C)nc3c2CCC3)c2ccc(C)nc12,i
CCN(CC)CCCNC(=O)c1cc2n(n1)CC(C)(C(=O)NC1CCCCC1)N(C)C2=O (stereo not drawn),i
C=C1C(=O)O[C@@H]2/C=C(\C)CC/C=C(\C(=O)O[C@@H]3O[C@H](CO)[C@@H](O)[C@H](O)[C@H]3O)CC[C@@H]12,i
O=C(COc1ccccc1)N1CCc2nn(Cc3ccccc3)c(=O)n2CC1,i
COc1cc2c(NC3CCN(C(C)C)CC3)nc(N3CCC(F)(F)CC3)nc2cc1OCCCN1CCCC1,+
CN(CC(=O)N1CCN(Cc2ccccc2)CC1)S(=O)(=O)c1ccc2[nH]c3c(c2c1)CCCC3,i
CCOC(=O)c1cc2n(n1)CC(C)(C(=O)NC1CCCCCC1)N(c1ccc(OCC)cc1)C2=O (stereo not drawn),i
COCCCNC(=O)CCc1nnc2n(Cc3ccc(F)cc3)c(=O)c3ccccc3n12,i
COc1cccc(CNC(=O)c2ccc3c(=O)nc4c(-c5ccccc5F)n[nH]n4c3c2)c1,i
C[C@H]1CCCN1C(=O)c1nnc(COc2ccc(F)c(F)c2)n1-c1cccnc1,i
CC(C)C[C@H](NC(=O)[C@@H]1C[C@@H](n2nnc(C(N)=O)c2C(N)=O)CCN1C(=O)c1cnccn1)C(N)=O,i
C[C@]12CC[C@@H]3c4ccc(OC(=O)c5ccccc5)cc4CC[C@H]3[C@@H]1CC[C@@H]2O,i
SMILES,Methyltransferases
CC1(C(=O)NC2CCCC2)Cn2c(cc3sccc32)C(=O)N1CCc1ccccc1 (stereo not drawn),i
COc1ccccc1CCNC(=O)c1cc2n(n1)CC(C)(C(=O)NCCC(C)C)N(C)C2=O (stereo not drawn),i
Cc1ccc(C)c(NC(=O)CNS(=O)(=O)c2ccc3[nH]c(=O)oc3c2)c1,i
COc1cc2c(Oc3ccc(-c4cnc(Nc5ccc(F)cc5)n(C)c4=O)cc3F)ccnc2cc1OCCCN1CCOCC1,i
CCc1nc2c(=O)n(CC(=O)N3CCN(c4cccc(C)c4C)CC3)nc(C)c2s1,i
CC1(C(=O)NC2CCCCCCC2)Cn2c(cc3occc32)C(=O)N1CCCN1CCCCC1 (stereo not drawn),i
C=C1C(=O)O[C@@H]2/C=C(\C)CC/C=C(/C=O)[C@H](OC)[C@@H](OC(=O)C(C)C)[C@@H]12,i
COc1ccc(C(O)C(C)OC2OC(CO)C(O)C(O)C2O)cc1 (stereo not drawn),i
O=C(NCc1ccco1)C1CCc2nc(N3CCN(C(=O)C4CCC4)CC3)sc2C1 (stereo not drawn),i
COc1cc(Nc2c(C#N)cnc3cc(OCCCN4CCN(C)CC4)c(OC)cc23)c(Cl)cc1Cl,+
COC(=O)[C@H](Cc1ccc([N+](=O)[O-])cc1)NC(=O)c1cccc2ccccc12,i
Cc1ccc(Cn2c(=O)c3ccccc3n3c(CCC(=O)NC(C)C)nnc23)cc1,i
CCc1cc2c(cc3n2CC(C)(C(=O)NC2CCCCC2)N(CCN2CCN(C)CC2)C3=O)s1 (stereo not drawn),i
COC(=O)C1=COC(OC2OC(CO)C(O)C(O)C2O)C2C1C=CC2(O)CO (stereo not drawn),i
CC12CCC(OC3OC(CO)C(O)C(O)C3OC3OC(CO)C(O)C(O)C3O)CC1CCC1C2CCC2(C)/C(=C3/COC(=O)C3)CCC12O (stereo not drawn),i
C[C@@H]1O[C@@H](O[C@H]2[C@H](OC(=O)[C@]34CCC(C)(C)C[C@H]3C3=CCC5[C@@]6(C)C[C@H](O)[C@H](O[C@@H]7O[C@H](CO)[C@@H](O)[C@H](O)[C@H]7O)[C@@](C)(CO)C6[C@H](O)C[C@@]5(C)[C@]3(C)C[C@H]4O)OC[C@H](O)[C@@H]2O)[C@H](O)[C@H](O)[C@H]1O[C@@H]1OC[C@@H](O)[C@H](O[C@H]2OC[C@](O)(CO)[C@H]2O)[C@H]1O (stereo partly drawn),i
O=C(O)c1cc(O)c2cccc(O)c2c1O[C@@H]1O[C@H](CO)[C@@H](O)[C@H](O)[C@H]1O,+
C=C1C(=O)OC2/C=C(\CO)CC/C=C(\C=O)C(OC)C(OC(=O)C(C)CC)C12 (stereo not drawn),+
Cc1ccc(CN2CCN(c3ncnc4onc(C)c34)CC2CCO)cc1 (stereo not drawn),i
CCCN1C(=O)c2c(C(=O)NCc3cccc(F)c3)ncn2CC1(C)C(=O)NCc1ccc(OC)cc1 (stereo not drawn),i
COc1cc(/C=C/c2cc(O)cc(O[C@@H]3O[C@H](CO)[C@@H](O)[C@H](O)[C@H]3O)c2)ccc1O,+
COCC(=O)N(C)Cc1ccc(F)cc1,i
Cc1ccc2c(c1)c(=O)[nH]c1c(C(=O)NCc3ccc4c(c3)OCO4)sc(=S)n12,+
Cn1cc(-c2ccc(F)c(C(F)(F)F)c2)nc1C1CCN(c2ncnc3[nH]ncc23)CC1,+
CC(C)Cn1c(=O)c2ccccc2n2c(SCC(=O)NCc3ccccc3Cl)nnc12,i
Cc1c(CC(=O)N(C)C(C)C)c2c(n1Cc1ccccc1F)CCCC2=O,i
Cn1ccnc1CNC[C@H]1Cn2cc(-c3ccccc3)nc2CO1,i
Cc1ccccc1CSc1nnc2n(CCCOC(C)C)c(=O)c3ccccc3n12,i
COC(=O)c1cc2n(n1)CC(C)(C(=O)NC1CCC(C)CC1)N(Cc1ccc(F)cc1)C2=O (stereo not drawn),i
COc1cccc(CN2CC(Oc3ccccc3C(=O)NC3CC3)C2)c1,i
